Results published in PubChem BioAssay.
Unmarked numbers belong to inactive results.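 The calls were made as follows, unless noted: active = inhibition over a set limit, the all-compound mean plus 3 SD, in both replicate runs; inconclusive = over that limit in just one replicate run; inactive = at or under that limit in both runs.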 Inconclusive results are not listed.

Test: growth suppression of PTEN-deleted HCT116, pilot screen, cell-based, HCT116 clonal line, CellTiter-Glo (AID 824;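 active = viability at or below 27.92% in each of two runs, the all-compound median minus 4 SD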;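 also: 0% = 20 µM Hyamine control and 100% = vehicle cell control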)
Conditions: 60 h, at 10 µM, hits give low values

Row | Structure (SMILES) | viability [%]
1 | CCN(c1ccccc1)c1cc(C)nc2nc(C)nn12 | 96.7
2 | Cc1sc(NC(=O)CCCC(=O)O)c(C#N)c1C | 99
3 | CCOc1ccc2nc(N3CCC(C(=O)Nc4nnc(CC)s4)CC3)sc2c1 | 95.1
4 | O=C(CN1C(=O)C2C3C=CC(C3)C2C1=O)Nc1ccc2nccnc2c1 (stereo not given) | 95.2
5 | Cn1nc(CC(=O)NC2CCCCCC2)c2ccccc2c1=O | 76.4
6 | O=C(C1CCN(S(=O)(=O)c2cccc3cccnc23)CC1)N1CCCC1 | 87.9
7 | COc1ccc(CNc2oc(C)nc2C#N)cc1 | 93.1
8 | CCOc1ccc2nc(N3CCC(C(=O)N4CCN(c5ccccn5)CC4)CC3)sc2c1 | 55.7
9 | CC(=NCc1cccnc1)C1=C(O)c2ccccc2C1=O | 96.4
10 | CC1CSc2nnc(CCc3ccccc3)n21 (stereo not given) | 89.2
11 | Nn1c(SC/C=C/c2ccccc2)nnc1-c1ccccn1 | 95.1
12 | Cc1cc(-c2nnc(-c3cc4ccccc4oc3=O)o2)c(C)n1-c1ccccc1 | 79.1
13 | COc1ccc(NS(=O)(=O)c2ccc(NS(=O)(=O)c3ccc(C)cc3)cc2)nn1 | 96.8
14 | CCC(C)C1C(C#N)=C(N)Oc2n[nH]c(-c3ccccc3)c21 (stereo not given) | 94.3
15 | Cc1c(NC2=C(Cl)C(=O)N(c3ccccc3)C2=O)c(=O)n(-c2ccccc2)n1C | 94.4
16 | COc1ccc(C2C(C(=O)NCCN3CCOCC3)c3ccccc3C(=O)N2C)cc1OC (stereo not given) | 100
17 | CN1C(=O)CS(=O)c2ccc(C(=O)NC3CC3)cc21 (stereo not given) | 95.4
18 | COc1ccc(CN2CCN(c3ncccn3)CC2)c(OC)c1 | 89.3
19 | Cc1ccc(CSc2nc3c(c(=O)[nH]c(=O)n3C)n2CCC(C)C)cc1 | 51.2
20 | COC(=O)C1C(=O)CC(C)(O)C(C(=O)OC)C1c1ccc2c(c1)OCO2 (stereo not given) | 98.5

Row | Structure (SMILES) | viability [%]
21 | Cn1c(NC(=O)c2ccc(Cl)cc2Cl)cc(=O)n(C)c1=O | 90.8
22 | CCCCC1CCC(c2nc(-c3cccnc3)no2)CC1 (stereo not given) | 88
23 | CCc1nnc(NC(=O)CSc2nnc(Cc3cccn3C)n2C)s1 | 96
24 | COc1ccc(-c2noc(-c3cccc(OC)c3OC)n2)cc1OC | 94.3
25 | CCCc1cc(C(=O)N2CCN(C(c3ccccc3)c3ccccc3)CC2)no1 | 90.9
26 | CCN(CC)CCCNC(=O)c1cc(-c2ccc(O)cc2)on1 | 96.1
27 | COc1ccccc1-n1c(SC)nc(O)cc1=O | 99
28 | CSC1=NCCN1C(=O)c1ccc(Br)o1 | 94.5
29 | CCNC(=O)c1c(N)sc2c1CCCCC2 | 100
30 | COc1cc(OC)c(NC(=O)c2ccc(Br)o2)cc1Cl | 70.6
31 | COc1ccc(OC)c(NC(=O)NC2(C(F)(F)F)Oc3ccccc3O2)c1 | 71.5
32 | O=C(Nc1cnc2ccccc2c1)c1ccncc1 | 87.1
33 | Cc1ccc(-c2nn(-c3ccccc3)cc2C(=O)N2CCOCC2)cc1 | 89
34 | CCN(CC)CCNC(=O)Cn1nc(Cc2cccnc2)c2ccccc2c1=O | 97.7
35 | CC(=O)c1ccc(OCC(O)CN2CCC(C)CC2)cc1 (stereo not given) | 101
36 | COC(=O)c1cccnc1-n1c(=O)c2cccnc2n(Cc2cccc(OC)c2)c1=O | 92.7
37 | Cc1cc(NS(=O)(=O)c2ccc(NC(=O)Nc3ccccc3)cc2)no1 | 103
38 | CSCC[C@@H](C(=O)O)N1Cc2ccccc2C1=O | 103
39 | CCC(NC(=O)c1ccccc1NC(=O)c1ccco1)C(=O)NC1CCCCC1 (stereo not given) | 98.3
40 | CC(C)N(Cc1ccccc1)C(=O)c1cnc2n(c1=O)CCS2 | 98.1

Test: inhibitors of the yeast RAM network, pilot screen, dse1pr::URA3 reporter, 5-FOA selection (AID 869);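 also: 0% = DMSO wells with no growth and 100% = 10 µM 1-NA-PP1 with full growth; RAM network block rescues cells from 5-FOA so hits raise OD615 growth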
Conditions: S. cerevisiae dse1pr::URA3 5-FOA growth, OD615, 2 d; at 10 µM; hits give high values; strain carries analog-sensitive mutant Cbk1 kinase

Row | Structure (SMILES) | inhibition [%]
41 | CCN(c1ccccc1)c1cc(C)nc2nc(C)nn12 | 1.6
42 | Cc1sc(NC(=O)CCCC(=O)O)c(C#N)c1C | 1.27
43 | CCOc1ccc2nc(N3CCC(C(=O)Nc4nnc(CC)s4)CC3)sc2c1 | 2.67
44 | O=C(CN1C(=O)C2C3C=CC(C3)C2C1=O)Nc1ccc2nccnc2c1 (stereo not given) | 2.29
45 | Cn1nc(CC(=O)NC2CCCCCC2)c2ccccc2c1=O | 0.825
46 | O=C(C1CCN(S(=O)(=O)c2cccc3cccnc23)CC1)N1CCCC1 | 1.52
47 | COc1ccc(CNc2oc(C)nc2C#N)cc1 | 0.24
48 | CCOc1ccc2nc(N3CCC(C(=O)N4CCN(c5ccccn5)CC4)CC3)sc2c1 | -0.605
49 | CC(=NCc1cccnc1)C1=C(O)c2ccccc2C1=O | 0.665
50 | CC1CSc2nnc(CCc3ccccc3)n21 (stereo not given) | 0.37
51 | Nn1c(SC/C=C/c2ccccc2)nnc1-c1ccccn1 | -0.5
52 | Cc1cc(-c2nnc(-c3cc4ccccc4oc3=O)o2)c(C)n1-c1ccccc1 | 3.04
53 | COc1ccc(NS(=O)(=O)c2ccc(NS(=O)(=O)c3ccc(C)cc3)cc2)nn1 | 2.95
54 | CCC(C)C1C(C#N)=C(N)Oc2n[nH]c(-c3ccccc3)c21 (stereo not given) | 1.06
55 | Cc1c(NC2=C(Cl)C(=O)N(c3ccccc3)C2=O)c(=O)n(-c2ccccc2)n1C | 1.42
56 | COc1ccc(C2C(C(=O)NCCN3CCOCC3)c3ccccc3C(=O)N2C)cc1OC (stereo not given) | 1.24
57 | CN1C(=O)CS(=O)c2ccc(C(=O)NC3CC3)cc21 (stereo not given) | 2.25
58 | COc1ccc(CN2CCN(c3ncccn3)CC2)c(OC)c1 | 1.24
59 | Cc1ccc(CSc2nc3c(c(=O)[nH]c(=O)n3C)n2CCC(C)C)cc1 | 4.83
60 | COC(=O)C1C(=O)CC(C)(O)C(C(=O)OC)C1c1ccc2c(c1)OCO2 (stereo not given) | 1.74

Row | Structure (SMILES) | inhibition [%]
61 | Cn1c(NC(=O)c2ccc(Cl)cc2Cl)cc(=O)n(C)c1=O | 0.95
62 | CCCCC1CCC(c2nc(-c3cccnc3)no2)CC1 (stereo not given) | -1.52
63 | CCc1nnc(NC(=O)CSc2nnc(Cc3cccn3C)n2C)s1 | 0.7
64 | COc1ccc(-c2noc(-c3cccc(OC)c3OC)n2)cc1OC | 2.87
65 | CCCc1cc(C(=O)N2CCN(C(c3ccccc3)c3ccccc3)CC2)no1 | 0.485
66 | CCN(CC)CCCNC(=O)c1cc(-c2ccc(O)cc2)on1 | 1.24
67 | COc1ccccc1-n1c(SC)nc(O)cc1=O | 2.01
68 | CSC1=NCCN1C(=O)c1ccc(Br)o1 | 0.975
69 | CCNC(=O)c1c(N)sc2c1CCCCC2 | 1.88
70 | COc1cc(OC)c(NC(=O)c2ccc(Br)o2)cc1Cl | 1.47
71 | COc1ccc(OC)c(NC(=O)NC2(C(F)(F)F)Oc3ccccc3O2)c1 | 0.25
72 | O=C(Nc1cnc2ccccc2c1)c1ccncc1 | 2.08
73 | Cc1ccc(-c2nn(-c3ccccc3)cc2C(=O)N2CCOCC2)cc1 | 0.805
74 | CCN(CC)CCNC(=O)Cn1nc(Cc2cccnc2)c2ccccc2c1=O | -0.35
75 | CC(=O)c1ccc(OCC(O)CN2CCC(C)CC2)cc1 (stereo not given) | 0.54
76 | COC(=O)c1cccnc1-n1c(=O)c2cccnc2n(Cc2cccc(OC)c2)c1=O | 0.47
77 | Cc1cc(NS(=O)(=O)c2ccc(NC(=O)Nc3ccccc3)cc2)no1 | 1.92
78 | CSCC[C@@H](C(=O)O)N1Cc2ccccc2C1=O | 1.69
79 | CCC(NC(=O)c1ccccc1NC(=O)c1ccco1)C(=O)NC1CCCCC1 (stereo not given) | 1.35
80 | CC(C)N(Cc1ccccc1)C(=O)c1cnc2n(c1=O)CCS2 | 1.28
